Assay results reported in PubChem BioAssay (NCATS).
Results filed as inconclusive are left out. Where a call stands in place of a potency, no number is given. The source made the active and inactive calls. Unless noted, calls come from the whole dose curve; as a rule, active = well fitted cell-killing curve with a large enough effect; inconclusive = small, poorly fitted or top-dose-only effect; inactive = flat fitted curve, though single readings scatter.

test: Cell Viability - LYMP2-026 (AID 989); conditions: LYMP2-026 lymphoblastoid cell viability, qHTS; series mostly up to 92.2 µM;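 note: cells exposed to compound for 24 h at 37 °C; nearly all actives have a fitted effect of over 50% in size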
How it was run: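 Concentration-dependent loss of intracellular ATP in human lymphoblastoid cells after 24 hr at 37 C, quantified by luciferase luminescence. AC50 derived from standard Hill equation.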

| SMILES | Potency |
| --- | --- |
| COc1ccc(C)cc1N | inactive |
| CCc1ccc(C(c2ccc(CC)cc2)C(Cl)Cl)cc1 | inactive |
| O=[N+]([O-])c1ccccc1Nc1ccccc1 | inactive |
| C=CC1CO1 (stereo unspecified) | inactive |
| COc1cc(-c2ccc(N=C=O)c(OC)c2)ccc1N=C=O | inactive |
| CCOC(=O)C1OC1c1ccccc1 (stereo unspecified) | inactive |
| COc1ccc(C(=O)Nc2ccccc2)cc1[N+](=O)[O-] | inactive |

test: Cell Viability - LYMP1-002 - Assay at 24 hr (AID 993); conditions: LYMP1-002 lymphoblastoid cells viability; series mostly up to 92.2 µM
How it was run: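 qHTS, LYMP1-002 lymphoblastoid, 24 h cpd, 37 C, CellTiter-Glo ATP luminescence; AC50 via Hill eq.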

| SMILES | Potency |
| --- | --- |
| CCCCCCc1ccc(-c2ccc(C#N)cc2)cc1 | inactive |
| Nc1cnn([C@@H]2O[C@H](CO)[C@@H](O)[C@H]2O)c(=O)n1 | inactive |
| CCCCCCCCOc1ccc(C(=O)O)cc1 | inactive |
| Oc1c(Cl)cc(Cl)c(Cl)c1Cl | inactive |
| CC(C)OCC1CO1 (stereo unspecified) | inactive |
| C/C(Cl)=C/CCl | inactive |
| CCCCNCC | inactive |
| O=c1[nH]ncc2ccccc12 | inactive |
| c1ccc(COCc2ccccc2)cc1 | inactive |
| O=[N+]([O-])c1cccc(I)c1 | inactive |
| Nc1ccc2c(c1)C(=O)c1ccccc1C2=O | inactive |
| c1ccc2c(c1)ccc1ccccc12 | inactive |
| Nc1ccc(N=Nc2ccccc2)c(N)c1 | inactive |
| Cc1ccc(C(=O)O)cc1[N+](=O)[O-] | inactive |
| COc1ccc([N+](=O)[O-])cc1N | inactive |
| OCC(CO)(CBr)CBr | inactive |
| Nc1cc(C(=O)O)c(O)c(S(=O)(=O)O)c1 | inactive |
| Oc1ccc2c(c1)OCO2 | inactive |
| c1ccncc1 | inactive |

| SMILES | Potency |
| --- | --- |
| CC(=O)OC1CC(C)OC(C)O1 (stereo unspecified) | inactive |
| O=C(OCc1ccccc1)c1ccccc1O | inactive |
| C/C=C/C=C/C=O | inactive |
| CCN(CC)c1ccc2c(C)cc(=O)oc2c1 | inactive |
| c1c[nH]cn1 | inactive |
| c1ccc(SCCSc2ccccc2)cc1 | inactive |
| O=C(O)/C=C/c1ccc(/C=C/C(=O)O)cc1 | inactive |
| CCCCOC(=O)COc1ccc(Cl)cc1Cl | inactive |
| CC(=O)OC(C(=O)c1ccccc1)c1ccccc1 (stereo unspecified) | inactive |
| CCCCCCN | inactive |
| CC(=O)Nc1cccc(C)c1 | inactive |
| CCC(Cl)CC(Cl)C(Cl)C(Cl)C(Cl)C(C)Cl (stereo unspecified) | inactive |
| COc1ccc(C)cc1N | inactive |
| CCc1ccc(C(c2ccc(CC)cc2)C(Cl)Cl)cc1 | inactive |
| O=[N+]([O-])c1ccccc1Nc1ccccc1 | inactive |
| C=CC1CO1 (stereo unspecified) | inactive |
| COc1cc(-c2ccc(N=C=O)c(OC)c2)ccc1N=C=O | inactive |
| CCOC(=O)C1OC1c1ccccc1 (stereo unspecified) | inactive |
| COc1ccc(C(=O)Nc2ccccc2)cc1[N+](=O)[O-] | inactive |

test: Cell Viability - LYMP1-002 - Assay at 40 hr (AID 994); conditions: LYMP1-002 lymphoblastoid cell viability; series mostly up to 92.2 µM; note: nearly all actives have a fitted effect of over 60% in size
How it was run: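 Viability in the human lymphoblastoid line was measured as intracellular ATP via CellTiter-Glo after 40 hr compound exposure. Tetraoctylammonium bromide served as positive control.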

| SMILES | Potency |
| --- | --- |
| CCCCCCCCOc1ccc(C(=O)O)cc1 | inactive |
| CC(C)OCC1CO1 (stereo unspecified) | inactive |
| C/C(Cl)=C/CCl | inactive |
| O=c1[nH]ncc2ccccc12 | inactive |
| c1ccc(COCc2ccccc2)cc1 | inactive |
| O=[N+]([O-])c1cccc(I)c1 | inactive |
| c1ccc2c(c1)ccc1ccccc12 | inactive |
| Nc1ccc(N=Nc2ccccc2)c(N)c1 | inactive |
| COc1ccc([N+](=O)[O-])cc1N | inactive |
| OCC(CO)(CBr)CBr | inactive |
| Nc1cc(C(=O)O)c(O)c(S(=O)(=O)O)c1 | inactive |
| Oc1ccc2c(c1)OCO2 | inactive |
| CC(=O)OC1CC(C)OC(C)O1 (stereo unspecified) | inactive |
| O=C(OCc1ccccc1)c1ccccc1O | inactive |
| CCN(CC)c1ccc2c(C)cc(=O)oc2c1 | inactive |
| O=C(O)/C=C/c1ccc(/C=C/C(=O)O)cc1 | inactive |
| CCCCOC(=O)COc1ccc(Cl)cc1Cl | inactive |
| CC(=O)OC(C(=O)c1ccccc1)c1ccccc1 (stereo unspecified) | inactive |
| CC(=O)Nc1cccc(C)c1 | inactive |
| COc1ccc(C)cc1N | inactive |
| CCc1ccc(C(c2ccc(CC)cc2)C(Cl)Cl)cc1 | inactive |
| C=CC1CO1 (stereo unspecified) | inactive |

test: qHTS Assay for Identification of Small Molecule Inducers of Hypoxia Response (AID 2120; active = well fitted curve in the direction sought with a large enough effect in the signal ratio, with a control signal flat, not every such curve was filed as active; the % refers to the signal ratio; note: potency is the fitted concentration of half-maximal effect); conditions: hypoxia response reporter cells, beta-lactamase ratio readout; series mostly up to 104 µM
How it was run: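 Induction of beta-lactamase reporter activity was measured in CellSensor HRE-bla ME-180 cells after 17 h compound treatment at 37 degrees C, using CCF4 substrate and the 460nm/530nm emission ratio to derive AC50 values.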

| SMILES | Potency |
| --- | --- |
| CCCCCCc1ccc(-c2ccc(C#N)cc2)cc1 | inactive |
| Nc1cnn([C@@H]2O[C@H](CO)[C@@H](O)[C@H]2O)c(=O)n1 | inactive |
| CCCCCCCCOc1ccc(C(=O)O)cc1 | inactive |
| Oc1c(Cl)cc(Cl)c(Cl)c1Cl | inactive |
| CC(C)OCC1CO1 (stereo unspecified) | inactive |
| C/C(Cl)=C/CCl | inactive |
| CCCCNCC | inactive |
| O=c1[nH]ncc2ccccc12 | inactive |
| c1ccc(COCc2ccccc2)cc1 | inactive |
| O=[N+]([O-])c1cccc(I)c1 | inactive |
| Nc1ccc2c(c1)C(=O)c1ccccc1C2=O | inactive |
| c1ccc2c(c1)ccc1ccccc12 | inactive |
| Nc1ccc(N=Nc2ccccc2)c(N)c1 | inactive |
| Cc1ccc(C(=O)O)cc1[N+](=O)[O-] | inactive |
| COc1ccc([N+](=O)[O-])cc1N | inactive |
| OCC(CO)(CBr)CBr | inactive |
| Nc1cc(C(=O)O)c(O)c(S(=O)(=O)O)c1 | inactive |
| Oc1ccc2c(c1)OCO2 | inactive |
| c1ccncc1 | inactive |
| CC(=O)OC1CC(C)OC(C)O1 (stereo unspecified) | inactive |

| SMILES | Potency |
| --- | --- |
| O=C(OCc1ccccc1)c1ccccc1O | inactive |
| C/C=C/C=C/C=O | inactive |
| CCN(CC)c1ccc2c(C)cc(=O)oc2c1 | 44.7 µM (active) |
| c1c[nH]cn1 | inactive |
| c1ccc(SCCSc2ccccc2)cc1 | inactive |
| O=C(O)/C=C/c1ccc(/C=C/C(=O)O)cc1 | inactive |
| CCCCOC(=O)COc1ccc(Cl)cc1Cl | inactive |
| CC(=O)OC(C(=O)c1ccccc1)c1ccccc1 (stereo unspecified) | inactive |
| CCCCCCN | inactive |
| CC(=O)Nc1cccc(C)c1 | inactive |
| CCC(Cl)CC(Cl)C(Cl)C(Cl)C(Cl)C(C)Cl (stereo unspecified) | inactive |
| COc1ccc(C)cc1N | inactive |
| CCc1ccc(C(c2ccc(CC)cc2)C(Cl)Cl)cc1 | inactive |
| C[C@@H]1CC2(OC(O)[C@]3(C)O[C@H]23)O[C@H]2C[C@@]3(C)[C@@H]4CC[C@H]5C(C)(C)C(O[C@@H]6OC[C@@H](O)[C@H](O)[C@H]6O)CC[C@@]56C[C@@]46CC[C@]3(C)[C@@H]12 (stereo partly specified) | inactive |
| O=[N+]([O-])c1ccccc1Nc1ccccc1 | inactive |
| C=CC1CO1 (stereo unspecified) | inactive |
| COc1cc(-c2ccc(N=C=O)c(OC)c2)ccc1N=C=O | inactive |
| CCOC(=O)C1OC1c1ccccc1 (stereo unspecified) | inactive |
| COc1ccc(C(=O)Nc2ccccc2)cc1[N+](=O)[O-] | inactive |
